# KLK7 zymogen act = activates the human kallikrein-7 zymogen; P49862; purified proKLK7, EDANS-DABCYL substrate fluorescence; 100% is mature enzyme control, 0% vehicle; activation, % at 7 µM; actives 0.9% (n = 370,000);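 active means activation above the mean of all tested compounds plus 3 SD, computed per campaign excluding outliers beyond control limits, cut at about 13% in these data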
# Target sequence (P49862 whole entry, looked up): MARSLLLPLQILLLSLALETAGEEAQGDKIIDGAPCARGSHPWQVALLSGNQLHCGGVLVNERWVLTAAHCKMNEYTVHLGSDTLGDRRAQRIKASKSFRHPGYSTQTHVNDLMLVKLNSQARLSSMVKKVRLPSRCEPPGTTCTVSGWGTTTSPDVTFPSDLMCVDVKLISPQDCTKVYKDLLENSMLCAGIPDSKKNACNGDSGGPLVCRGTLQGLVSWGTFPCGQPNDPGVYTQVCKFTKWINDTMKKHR
# ADAM10 inh = ADAM10 inhibition, QFRET primary screen | O14672 | recombinant ADAM10, EDANS/DABCYL FRET peptide cleavage, 3 h | inhibition, % at 7 µM | actives 0.62% (n = 370,000) | AID 720582;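 active means inhibition above a per-campaign cutoff equal to the mean of compounds falling between control-based bounds plus 3 SD, cut at about 20% in these data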;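 further: 0% = DMSO wells while the 100% control is not disclosed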
# rCAG binder = binds r(CAG) RNA repeats | inhibition, % at 3 µM | actives 1.3% (n = 370,000) | r(CAG) RNA repeat, TO-PRO-1 dye displacement fluorescence;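 active means inhibition above the plate cutoff, the mean of all test compounds on that plate plus 3 SD, cut at about 35% in these data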;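 further: 0% = DMSO alone and 100% = 100 µM mitoxantrone as full dye displacement; higher means more dye released from RNA so lower well fluorescence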
# NR3A LBD binder = modulates the human NR3A ligand-binding domain. NR3A LBD differential scanning fluorimetry, Tm shift; 0% = protein alone, 100% = glycine-bound protein. Tm shift relative to glycine control, % at 25 µM. actives 2.5% (n = 340,000);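 active means melting temperature shift of at least 10% of the positive control shift, at one fixed dose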
# AHR activator = activators of human aryl hydrocarbon receptor; P35869; actives 2.5% (n = 320,000); activation, % at 5 µM; AHR-responsive luciferase reporter cells, luminescence; in the data active means activation above about 47%;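 further: 0% = vehicle wells and 100% = reference agonist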
# ADAM17 inh = inhibitors of human ADAM17. actives 0.83% (n = 370,000). recombinant ADAM17, EDANS/DABCYL FRET peptide cleavage. inhibition, % at 6.95 µM;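 active means inhibition above the mean of compounds lying between control limits plus 3 SD, set per campaign, cut at about 8.5% in these data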;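 further: 0% = DMSO-only wells as the low control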
# rCAG binder conf = r(CAG) RNA repeat binding, confirmation. TO-PRO-1 dye displacement fluorescence. shares compounds with rCAG binder. inhibition, % at 3 µM. actives 70% (n = 4,300). AID 652065;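 active means inhibition above a per-plate cutoff, the mean inhibition of sample wells plus 3 SD, cut at about 35% in these data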;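 further: loss of TO-PRO-1 fluorescence as compound displaces dye from 1x1 AA loop RNA; 0% = DMSO only wells and 100% = 100 µM mitoxantrone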
# DNA CAG counter = disrupts DNA CAG TO-PRO-1 complex, flagging rCAG hits. shares compounds with rCAG binder. AID 652068. actives 94% (n = 4,300). inhibition, % at 3 µM. d(CAG) DNA oligo TO-PRO-1 dye displacement, fluorescence;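 active means inhibition above its plate's cutoff, the mean test-well inhibition plus 3 SD, cut at about 4.8% in these data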;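 further: 0% = DNA dye mix with DMSO and 100% = 100 µM mitoxantrone; hits displace the dye from DNA and so lower well fluorescence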
# DNA CAG DR = counter-screen for rCAG binders: inhibitors of DNA CAG TO-PRO-1 complex. shares compounds with rCAG binder. DNA CAG/GTC duplex TO-PRO-1 dye displacement fluorescence. IC50, µM. actives 20% (n = 250). AID 686960; in the data active means IC50 below about 10 µM
# Active calls of the source: *; x = no result shown. The list is not random: actives were taken first. Their share in the collection is about 7%.
SMILES,KLK7 zymogen act,ADAM10 inh,rCAG binder,NR3A LBD binder,AHR activator,ADAM17 inh,rCAG binder conf,DNA CAG counter,others
O=C(NC(=S)Nc1ccc(S(=O)(=O)Nc2nccs2)cc1)c1cccnc1,0,-4,7,1,-1,-2,x,x,
CCCCNC(=O)C(NC(=O)c1cccnc1OC)C(=O)c1ccccc1 (stereo not given),0,-8,2,x,x,-4,x,x,
Cc1cc(-c2ccccc2)nc2oc(C(=O)NN)c(N)c12,-59,-54,9,0,44,-22,x,x,
O=C(CN1C(=O)S/C(=C\c2cc(Cl)c(O)c(Cl)c2)C1=O)Nc1ccccc1,0,0,48*,12*,2,2,50*,16*,
O=C(C[n+]1cccc(/C=N/O)c1)NC(=O)Nc1ccccc1,-1,-2,4,x,x,-3,x,x,
O=c1c2ccccc2oc2cc(-c3ccc4[nH]ccc4c3)ccc12,-14,-42,35*,8,-2,-12,22,11*,
COc1ccc(-c2nc3c(c(SCC(=O)Nc4cccc(O)c4)n2)Cc2c(CO)cnc(C)c2O3)cc1,-1,5,58*,8,1,5,25,16*,
C[C@@H]1COc2cc(N3CCOCC3)ccc2S(=O)(=O)N1,0,1,1,x,x,1,x,x,
CCCOc1ccc2ccccc2c1/C=C1\SC(=O)NC1=O,1,-2,53*,-8,10,-5,44*,13*,
O=C1N=c2ccccc2=C1c1sc(=S)n(NC(=O)c2ccccc2)c1O,1,-2,61*,31*,18,-3,41*,20*,
Cc1nn(-c2cccc(C(F)(F)F)c2)c(Cl)c1/C=N/Nc1cccc(C(=O)O)c1,1,1,44*,-1,3,-1,57*,19*,
CCCCNC(=O)C1CCCN1C(=O)Nc1ccc(Cl)cc1 (stereo not given),0,2,1,x,x,1,x,x,
c1ccc(-c2nnc(-c3ccncc3)o2)cc1,0,-2,-2,-1,1,-4,x,x,
CCN(CC)C(=O)c1ncn2c1C(=O)NC[C@@H]2C,0,-8,0,x,x,-4,x,x,
CC1(C(=O)NS(=O)(=O)c2cccc(C#N)c2)CCN1C(=O)c1ccccc1CCc1ccccc1 (stereo not given),0,-1,46*,x,x,-2,39*,9.5*,
O=C(Nc1cc(S(=O)(=O)N2CCOCC2)ccc1O)c1ccc(NS(=O)(=O)c2ccc(Cl)s2)cc1,1,0,64*,19*,-2,0,42*,12*,
COc1ccccc1OCCCOc1cccc(/C=C2\SC(=O)NC2=O)c1,0,5,78*,-4,36,1,83*,51*,
CC1=Nc2cc(C(=O)O)ccc2Sc2ccc(Br)cc21,0,-7,51*,0,1,-2,55*,22*,
CC1CCc2nc3ccc(S(=O)(=O)N4CCC(C(=O)NC(C)c5ccccc5)CC4)cc3c(C(=O)O)c2C1 (stereo not given),0,-18,38*,-1,4,-7,45*,14*,
CCc1ccc(/C=C/C(=O)c2cc(Br)ccc(=O)c2O)cc1,0,-3,46*,-3,23,-2,54*,25*,
O=[N+]([O-])c1ccc(Cl)c(S(=O)(=O)Nc2ccc(-c3ccc(N4CCCC4)nn3)cc2)c1,0,-1,47*,4,0,5,39*,12*,
Cc1cc(C)cc(C(=O)OCCN(C)C2CN(Cc3cn(Cc4ccccc4F)nn3)S(=O)(=O)C2)c1 (stereo not given),1,3,-1,x,x,2,x,x,
O=C(CNc1ccc2ccccc2c1)N/N=C/c1ccncc1,-2,-20,15,-1,44,-12,x,x,
O=C(Nc1ccc(C(F)(F)F)cc1)OC1CC2CC1[C@H]1CCCCN1[C@H]2Cc1ccccc1 (stereo not given in full),0,-6,7,x,x,-2,x,x,
C=CCOc1c(Br)cc(/C=N/Nc2ccc(C(=O)O)cc2)cc1OCC,-2,-10,83*,-1,-2,0,66*,26*,
SMILES,KLK7 zymogen act,ADAM10 inh,rCAG binder,NR3A LBD binder,AHR activator,ADAM17 inh,rCAG binder conf,DNA CAG counter,others
COC(=O)c1ccc2nc(-c3ccco3)c(Cc3ccsc3)n2c1,-1,-35,26,x,x,-10,x,x,
Cc1cccc(S(=O)(=O)NC(=O)C2(C)CCN2C(=O)Cc2ccc(C(C)(C)C)cc2)c1 (stereo not given),0,11,40*,x,x,4,34,7.5*,
O=C1c2ccccc2NC2(CCCC2)N1N=C1CCCC1,9,-142,1,0,8,-50,x,x,
CCc1nnn2c1Cn1c3ccccc3c(=O)n1[C@@H](C)C2,2,-293,4,x,x,-76,x,x,
COc1ccc(S[C@]2(C(=O)NCC(C)C)CC(=O)N[C@@H]2c2ccc(OC)cc2)cc1,0,-1,0,x,x,-2,x,x,
O=S(=O)(c1ccccc1F)n1c(CN2CCOCC2)nc2ccccc21,0,-6,2,x,x,-1,x,x,
COc1ccc(S(=O)(=O)N(C)C[C@@H]2OCc3cnnn3CCCC(=O)N([C@@H](C)CO)C[C@@H]2C)cc1,1,-17,1,x,x,-3,x,x,
COc1ccc(C(=O)Nc2nnc(S(=O)(=O)N(C)Cc3ccc(F)cc3)s2)cc1OC,0,-44,26,4,0,-5,x,x,
COC(=O)c1sc(N2C(=O)C(O)=C(C(=O)c3ccc(C)o3)C2c2ccc(OC)c(OC)c2)nc1C (stereo not given),0,-10,37*,-27,x,-1,36*,9.9*,
COc1cc(/C=N/NC(=O)Cc2nnc(NC(=O)c3ccccc3)s2)ccc1O,-1,-7,38*,-7,11,-4,15,7.5*,
COC(=O)c1sc(NC(=O)C2CCCCC2C(=O)O)c(C(=O)OC)c1C (stereo not given),0,0,39*,0,-1,-4,44*,9.0*,
COc1cc(/C=C2/C(=O)NN(c3ccc(C)c(Cl)c3)C2=O)cc([N+](=O)[O-])c1O,0,11,98*,4,x,2,52*,16*,
Cc1ncc(CO)c2c1Oc1nc(-c3ccccc3)nc(SCC(=O)Nc3cccc(O)c3)c1C2,0,10,58*,7,8,3,30,17*,
Cc1ccc(NC(=O)c2ccccc2NS(=O)(=O)c2ccc(Cl)s2)cc1S(=O)(=O)N1CCOCC1,0,13,87*,24*,-4,7,90*,69*,
